# Measurements taken from PubChem BioAssay AID2685 (National Center for Advancing Translational Sciences (NCATS), 2010).
# The campaign covered roughly 320,000 compounds. About 2,100 (0.66%) were called active. Inconclusive results (about 53%) are left out. The call rests on the fitted dose curve; in most records, active means well fitted inhibition curve with a large enough effect in the signal ratio, with a control signal flat (not every such curve was filed as active); inconclusive means small, poorly fitted or top-dose-only effect, or effect the other way, or a change in a side signal; inactive means flat fitted curve, though single readings scatter; the % refers to the signal ratio. This excerpt belongs to a sample that is enriched for actives.
# Experiment: qHTS Assay for Lipid Storage Modulators in Drosophila S3 Cells;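 on cell number change: cells counted by Cell Tracker Red CMTPX staining in the red channel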; on lipid storage change, negative = inhibition: on the % scale 0 is the no-effect control and ±100 the full control effect
# Settings: BODIPY lipid droplet fluorescence, 18-24 h, cells fed with added oleic acid; cell number change: measured here: cell count max response; series mostly up to 46.1 µM; lipid storage change, negative = inhibition: at the top concentration
# How it was run: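 Drosophila S3 cells loaded with oleic acid (400 uM, as added) and compounds at several concentrations; lipid droplets imaged by 488-nm laser-scanning cytometry, 500–530 nm intensity and object ratio to cell channel. Percent activity normalized to 20 uM Triacsin C.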
# Potency means the concentration at half of the fitted maximal effect.
SMILES,outcome,cell number change [%],"lipid storage change, negative = inhibition",Potency
COc1ccc(CCNS(=O)(=O)c2ccc(Cl)cc2)cc1OC,–,-15.3,–,1.64 µM (active)
CCCS(=O)(=O)c1nc(S(=O)(=O)c2ccc(C)cc2)c(N2CCC3(CC2)OCCO3)s1,–,-26.8,17.8% (inactive),–
Nc1c(-c2ccccc2)sc2ccc3ccccc3[n+]12,–,7.96,–,1.3 µM (active)
CC[C@@H]1CC=C[C@H]2[C@H]1C(=O)N(Cc1ccccc1)[C@H]2c1ccc2ccccc2c1,inactive,–,–,–
CCOC(=O)C1CCCN(CCC(=O)Nc2ccc(C)c(C)c2)C1 (stereo not given),–,17,3.75% (inactive),–
COc1ccccc1CN1CC(C(=O)N(CCO)Cc2cccs2)CCC1=O (stereo not given),–,1.74,8.22% (inactive),–
CCOC(=O)CSc1nc2ccccc2c(=O)n1CC1CCCO1 (stereo not given),–,0.196,10.9% (inactive),–
NC(=O)CN1C(=O)C(O)(CC(=O)/C=C\c2ccc3c(c2)OCO3)c2ccccc21 (stereo not given),–,-3.53,3.04% (inactive),–
CCn1cc(C(=O)N(C)Cc2ccc(OC(F)F)cc2)c(=O)c2ccc(C)nc21,–,19.2,–,18.4 µM (active)
COc1cc2c(cc1OC)CN(c1nc(-c3cccnc3)nc3ccccc13)CC2,–,13.3,13.7% (inactive),–
CC1CCN(C(=O)c2[nH]cnc2C(=O)NCC(=O)OCc2ccccc2)CC1,inactive,12.3,–,–
C=CCn1c(=S)[nH]c2cc(C(=O)NCCc3ccc(S(N)(=O)=O)cc3)ccc2c1=O,–,16.5,3.58% (inactive),–
Cc1[nH]c2ccccc2c1/C=C(\C#N)C(=O)NC1CC1,inactive,–,–,–
COc1ccc(N2CC(C)Cn3c2nc2c3c(=O)n(CCN3CCOCC3)c(=O)n2C)cc1 (stereo not given),–,5.05,–,2.06 µM (active)
Cc1cccc(N(Cc2cc(=O)[nH]c3ccccc23)C(=O)CCl)c1,–,-1.53,–,20.6 µM (active)
Cc1nnc(SCC(=O)Nc2ccc(N3CCOCC3)cc2)n1-c1ccccc1,inactive,-17.5,–,–
CNC(C)C#Cc1ccc2oc3cccc(OC)c3c(=O)c2c1 (stereo not given),–,16.5,-27.3% (inactive),–
Cc1cccc2nc(CSc3nc4ccccc4[nH]3)cn12,inactive,–,–,–
Cc1cccc(C)c1OCC(O)CNC(C)(C)C (stereo not given),inactive,8.88,–,–
Cc1ccc(CN2CCN(CC(C)C)C(CCO)C2)s1 (stereo not given),–,20.3,6.7% (inactive),–
CCOc1ccc(C(=O)NC(C(=O)NCC(c2cccs2)N(C)C)C(C)C)cc1 (stereo not given),–,-5.63,16.5% (inactive),–
COc1ccc(/C=C2\SC(=S)N(CC(=O)NC3CCS(=O)(=O)C3)C2=O)cc1 (stereo not given),–,5.36,5.31% (inactive),–
CCOC(=O)c1sc(N(Cc2ccccc2)C(=O)COC(=O)c2cnccn2)nc1C,inactive,–,–,–

SMILES,outcome,cell number change [%],"lipid storage change, negative = inhibition",Potency
Cc1ccccc1S(=O)(=O)Cc1ccc(C(=O)NCCCN2CCCC2)o1,–,13.9,1.07% (inactive),–
O=C1Nc2ccccc2N(O)N1c1cc(-c2cccc(Cl)c2)no1,inactive,–,–,–
N#C/C(=C/c1ccc(-c2ccccc2)o1)c1nc(-c2cccs2)cs1,–,20.9,–,5.8 µM (active)
Cn1nccc1NC(=O)COCC(=O)O,–,11.4,1.45% (inactive),–
Nc1ncc(Br)cc1S(=O)(=O)Nc1cc(C(F)(F)F)cc(C(F)(F)F)c1,–,-15.9,–,0.58 µM (active)
NC(=O)N/N=C/CCc1ccccc1,–,7.84,1.59% (inactive),–
O=C(CSC1=NS(=O)(=O)c2cc(Cl)ccc2N1)Nc1ccccc1F,inactive,0.0379,–,–
C=CCn1c(=S)[nH]c2scc(-c3ccco3)c2c1=O,–,8.4,1.25% (inactive),–
CC(=O)Nc1ccc(Nc2nc(C)cc(C)n2)cc1,–,7.77,-1.44% (inactive),–
COc1cc(/C=C/C(=O)NC(C)(C)C)ccc1OCc1ccccc1,–,-27.6,–,29.1 µM (active)
COc1cccc(/C(O)=C2/C(=O)C(=O)N(CCN(C)C)C2c2ccc(Br)cc2)c1 (stereo not given),–,3.06,–,2.31 µM (active)
COc1ccc(/C=N/NC(=O)C(O)(c2ccccc2)c2ccccc2)cc1OC,–,3.71,22.7% (inactive),–
CC1(C(=O)NCc2ccc(Cl)c(Cl)c2)Oc2cccnc2NC1=O (stereo not given),–,–,25.5% (inactive),–
C/C(=N\NC(=O)c1cccs1)c1cccnc1,inactive,20.6,–,–
CC(=O)Nc1ccc(OCC(=O)N2CCC(Cc3ccccc3)CC2)cc1,–,-1.18,-0.754% (inactive),–
O=C(c1ccccc1)N1CCN(CC(O)COC2CCCCC2)CC1 (stereo not given),–,4.36,0.0284% (inactive),–
CCNC(=O)CC1SC(=Nc2ccccc2C)N(C)C1=O (stereo not given),–,12.4,1.25% (inactive),–
Cn1c2ccccc2c(=O)c2ccc(-c3ccc4c(c3)OCO4)cc21,–,-21,-10.8% (inactive),–
COc1ccccc1NC(=O)COC(=O)CCn1c(C)csc1=O,–,-23.2,22.3% [at 0.0737 µM] (inactive),–
Cc1cc[n+](Cc2ccc([N+](=O)[O-])cc2)cc1,inactive,-4.93,–,–
C=CCNC(=S)/N=c1/ccccn1C,–,-1.1,-4.8% (inactive),–
Nc1nc(CN2CCc3ccccc3C2)nc(Nc2ccccc2)n1,inactive,–,–,–
O=S(=O)(NC1CCN(Cc2ccccc2)CC1)c1ccc(Cl)cc1,–,-5.28,0.306% (inactive),–
